Compounds without any hit were thinned out: in the full panel of roughly 79,000, 15% have a hit. Active and inactive are the calls of the source. Rule as the data show it: active = growth inhibition above about 70%; inactive = the rest.
Key:
[1] = NCI Yeast Anticancer Drug Screen. Data for the rad52 strain (AID 147);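 also: 0% = growth of vehicle-treated control cultures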; conditions: S. cerevisiae rad52 mutant growth inhibition, hits give high values
Summary of the method: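 Genetically altered yeast (DNA damage repair defect) treated with compound; inhibition calculated relative to vehicle.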

[2] = NCI Yeast Anticancer Drug Screen. Data for the wt1 strain (AID 149);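 also: 0% = growth of vehicle-treated wt1 cultures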; conditions: S. cerevisiae wt1 strain (SPY 50644) growth inhibition, hits give high values
Summary of the method: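 Measured: growth of wt1 yeast under compound versus vehicle treatment, reported as inhibition.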

[3] = NCI Yeast Anticancer Drug Screen. Data for the rad50EPP+ strain (AID 151);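 also: 0% = growth of vehicle-treated control cultures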; conditions: S. cerevisiae rad50 mutant strain, hits give high values
Summary of the method: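 Strain rad50EPP+; compound exposure; % growth inhibition vs vehicle.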

[4] = NCI Yeast Anticancer Drug Screen. Data for the mgt1 strain (AID 153); conditions: S. cerevisiae mgt1 mutant growth inhibition, hits give high values
Summary of the method: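 Read-out: yeast growth inhibition vs vehicle control. Strain mgt1, drawn from a panel altered in DNA damage repair or cell cycle control.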

[5] = NCI Yeast Anticancer Drug Screen. Data for the rad50 strain (AID 155);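 also: 0% = growth of vehicle-only cultures of the same strain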; conditions: S. cerevisiae rad50 strain growth inhibition, hits give high values
Summary of the method: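 Growth of the mutant yeast was measured after compound exposure and referenced to vehicle-treated cultures.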

[6] = NCI Yeast Anticancer Drug Screen. Data for the mec2-1 strain (AID 157); conditions: S. cerevisiae mec2-1 strain, hits give high values
Summary of the method: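 Cells of the genetically defined mec2-1 yeast strain are incubated with test compound. Inhibition of growth is calculated against vehicle-treated controls.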

[7] = NCI Yeast Anticancer Drug Screen. Data for the rad14 strain (AID 159);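 also: 0% = growth of vehicle-treated control cultures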; conditions: S. cerevisiae rad14 strain growth inhibition, hits give high values
Summary of the method: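 Here, inhibition of yeast growth was measured after compound exposure, using a strain with a genetic defect in DNA damage repair and vehicle-treated cultures as the reference.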

[8] = NCI Yeast Anticancer Drug Screen. Data for the sgs1 mgt1 strain (AID 161);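 also: 0% = growth of cultures given vehicle only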; conditions: S. cerevisiae sgs1 mgt1 strain, hits give high values
Summary of the method: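 Genetically altered yeast, compound exposure, growth inhibition relative to vehicle.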

[9] = NCI Yeast Anticancer Drug Screen. Data for the CLN2oe strain (AID 163);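 also: 0% = growth of vehicle-only control cultures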; conditions: S. cerevisiae CLN2oe strain, hits give high values
Summary of the method: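 Strain altered in cell-cycle control, incubated with compound; growth compared to solvent-treated controls.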

[10] = NCI Yeast Anticancer Drug Screen. Data for the cln2 rad14 strain (AID 165);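 also: 0% = growth equal to vehicle treated cultures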; conditions: S. cerevisiae cln2 rad14 strain, hits give high values
Summary of the method: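 The screen exposed genetically defined yeast (cln2 rad14) to test compounds and scored growth inhibition relative to vehicle-treated controls.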

[11] = NCI Yeast Anticancer Drug Screen. Data for the bub3 strain (AID 167); conditions: S. cerevisiae bub3 mutant strain, hits give high values
Summary of the method: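 Whole-cell yeast assay. The mutant strain was incubated with compounds, and growth inhibition was determined by comparison with vehicle-treated cells.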

[12] = NCI Yeast Anticancer Drug Screen. Data for the wt2 strain (AID 169);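 also: 0% = growth of vehicle-treated yeast cultures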; conditions: S. cerevisiae wt2 strain growth inhibition, hits give high values
Summary of the method: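 Steps: yeast strain treated with compound; growth recorded; inhibition calculated relative to cultures given vehicle alone.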

[13] = NCI Yeast Anticancer Drug Screen. Data for the sgs1 strain (AID 173);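 also: 0% = growth of vehicle-only control cultures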; conditions: S. cerevisiae sgs1 mutant, hits give high values
Summary of the method: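 Inhibition of yeast growth served as the measure. The mutant strain was treated with each compound, and growth was normalised to cultures receiving vehicle alone.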

[14] = NCI Yeast Anticancer Drug Screen. Data for the mlh1 rad18 strain (AID 175); conditions: S. cerevisiae mlh1 rad18 strain growth inhibition, hits give high values
Summary of the method: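 Compound-treated yeast growth, normalised to vehicle controls. Strain bears defined DNA repair mutations.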

[15] = NCI Yeast Anticancer Drug Screen. Data for the rad18 strain (AID 177); conditions: S. cerevisiae rad18 mutant growth inhibition, hits give high values
Summary of the method: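 Inhibition values reflect reduced yeast growth compared with vehicle-treated controls, using a strain engineered with a DNA damage repair defect.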

[16] = at 5.0 µM (retest, dose inferred, filed as 0.5)
[17] = at 50.0 µM (retest, dose inferred, filed as 5.0)

Measured: growth inhibition

O=C(c1ccc([N+](=O)[O-])cc1)C1N=NCC1c1ccccc1 (stereo not drawn)
inactive: [1]; at 1.2 µM 2% | [1]; at 3.7 µM 5% | [1]; at 11.0 µM 6% | [1]; at 33.0 µM 7% | [1]; at 100.0 µM 45% | [2]; at 1.2 µM 2% | [2]; at 3.7 µM 1% | [2]; at 11.0 µM 4% | [2]; at 33.0 µM 1% | [2]; at 100.0 µM 9% | [3]; at 1.2 µM -2% | [3]; at 3.7 µM -3% | [3]; at 11.0 µM -2% | [3]; at 33.0 µM 9% | [3]; at 100.0 µM 37% | [4]; at 1.2 µM -4% | [4]; at 3.7 µM -2% | [4]; at 11.0 µM 0% | [4]; at 33.0 µM 19% | [4]; at 100.0 µM 62% | [5]; at 1.2 µM 4% | [5]; at 3.7 µM 4% | [5]; [16] 13% | [5]; at 11.0 µM 5% | [5]; at 33.0 µM 7% | [5]; [17] 11% | [5]; at 50.0 µM 31% | [5]; at 100.0 µM 34% | [6]; at 1.2 µM -2% | [6]; at 3.7 µM 1% | [6]; [16] 0% | [6]; at 11.0 µM 1% | [6]; at 33.0 µM 1% | [6]; [17] 22% | [6]; at 50.0 µM 20.8% | [6]; at 100.0 µM 45% | [7]; at 1.2 µM 1% | [7]; at 3.7 µM 2% | [7]; at 11.0 µM 6% | [7]; at 33.0 µM 13% | [7]; at 100.0 µM 51% | [8]; [16] 3% | [8]; [17] 27% | [8]; at 50.0 µM 59% | [9]; at 1.2 µM 0% | [9]; at 3.7 µM 2% | [9]; at 11.0 µM 4% | [9]; at 33.0 µM 9% | [9]; at 100.0 µM 54% | [10]; [16] 5% | [10]; [17] 27% | [10]; at 50.0 µM 55.6% | [11]; at 1.2 µM 0% | [11]; at 3.7 µM -3% | [11]; [16] -3% | [11]; at 11.0 µM 2% | [11]; at 33.0 µM 11% | [11]; [17] 30% | [12]; at 1.2 µM 0% | [12]; at 3.7 µM -1% | [12]; at 11.0 µM 1% | [12]; at 33.0 µM 4% | [12]; at 100.0 µM 64% | [13]; at 1.2 µM 0% | [13]; at 3.7 µM 1% | [13]; at 11.0 µM 3% | [13]; at 33.0 µM 13% | [14]; [16] -3% | [14]; [17] 35% | [14]; at 50.0 µM 42% | [15]; at 1.2 µM 2% | [15]; at 3.7 µM 0% | [15]; at 11.0 µM 7% | [15]; at 33.0 µM 1% | [15]; at 100.0 µM 40%
active: [11]; at 50.0 µM 71.8% | [11]; at 100.0 µM 75% | [13]; at 100.0 µM 78%
